HIF act – HIF pathway transcriptional activators, primary screen, cell-based, U2OS HRE-luciferase, luminescence. 300,000 tested, 0.32% active. activation, % at 7.5 µM (by protocol). U2OS HRE-luciferase reporter; normalized: DMSO 0%, desferrioxamine 100%. AID 1910, 2009;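 active = mean activation of at least 10% of the iron chelator positive control signal, with at least half of replicates also reaching 10%; inconclusive = mean and replicate majority disagree about reaching 10%; inactive = mean and most replicates under 10%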
TNF death inh – inhibitors of TNF-alpha triggered necroptosis, primary screen, cell-based, Jurkat FADD-/-, single concentration; Jurkat FADD-/- TNF necroptosis rescue, ATP luminescence, 24 h; 0 = TNF only, 100 = no-TNF cells; activation (protection from cell death), % at 10 µM; 220,000 tested, 0.068% active; AID 463075, 2010;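 active = activation, meaning protection from cell death, of at least 50% relative to plate controls; inactive = activation below 50%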;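 also: necroptosis triggered by 40 ng/mL TNF-alpha added together with compound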
Calb FLC – C. albicans growth inhibition with fluconazole, primary screen, CaCi-2 strain, Alamar Blue fluorescence. AID 1979, 2009. 300,000 tested, 0.57% active. C. albicans CaCi-2 (fluconazole-resistant clinical isolate) + fluconazole, 48 h. growth inhibition, % (no concentration beside the values);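 active = growth inhibition above about 58% in most replicates, limit read from the data, passing the limit was not always enough; inconclusive = exactly half the replicates above a set limit; inactive = most replicates below a set limit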;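 also: all wells also contain fluconazole at 8 µg/ml as a sub-toxic cotreatment; 0% = median of DMSO wells and 100% = median of geldanamycin control wells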
zVAD death inh – inhibitors of zVAD-triggered necroptosis, primary screen, L929 cells; L929 zVAD necroptosis rescue, ATP luminescence, 24 h; with zVAD 60 µM; 220,000 tested, 0.38% active; viability rescue, % at 10 µM; AID 1377, 2008;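 active = activation, scaled between plate controls, above about 75%, limit read from the data; inactive = activation under that limit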;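 also: 0% = zVAD with DMSO and 100% = DMSO alone without zVAD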
The depositor's hits bear a star; ? = inconclusive; / = no result given; + = active, no number. Compounds with a hit are over-represented: about 1.1% of the library has one in this group of screens.

SMILES | HIF act | TNF death inh | Calb FLC | zVAD death inh
Cn1cc(/C=N/Nc2ccccc2)c2ccccc21 | -0.6 | -0.8 | 101.3* | -0.9
CC(=O)c1c(C)[nH]c(C(=O)Nc2ccc(Cl)c(S(=O)(=O)N(C)C)c2)c1C | 3.8 | -1.8 | -7.2 | 65.6
COc1ccc(NC(=O)c2cccc(OS(=O)(=O)N(C)C)c2)cc1 | 0.6 | 2.5 | 42.4 | 4.2
CCN(CC)S(=O)(=O)c1ccc(N2CCOCC2)c(NC(=O)c2cccc3ccccc23)c1 | 46.3* | 1.9 | 24.2 | 0.3
O=C1CCCc2ccccc2N1Cc1ccc(F)cc1 | 41.7* | 1.1 | 19.3 | 0.0
Cc1ccc(C(=O)Nc2cccc(C(F)(F)F)c2)cc1NC(=O)c1ccno1 | 0.3 | -0.5 | -12.4 | 74.2
COc1cc(Cl)c(C)cc1NC(=O)Cc1cccs1 | 0.4 | / | 34.3 | /
Cc1nc2c(=O)oc3ccccc3c2n1-c1ccccc1 | -0.2 | -1.7 | 91.6* | 1.1
COc1ccccc1N1CCN(CCN2C(=O)CC(=C3c4ccccc4-c4ccccc43)C2=O)CC1 | 0.1 | -1.0 | 8.7 | -0.7
C=CC(C)(C)c1c(O)c(CC=C(C)C)c(O)c2c(=O)c3ccc(O)c(O)c3oc12 | 0.3 | / | 83.6* | /
CCCn1c(O)c(N=NC(=O)CNC(=O)c2ccncc2)c2ccccc21 | 0.4 | / | -0.1 | /
Cc1ccc2c(c1)cc(C(=O)NCc1ccccc1)n2C | 23.0* | / | -29.5 | /
O=C(c1ccccc1)c1ccc(Oc2ccc(C(=O)O)c(C(=O)O)c2)cc1 | 1.9 | / | 5.3 | /
COc1ccc(-c2csc(Nc3ccc(C)cn3)n2)cc1 | 2.6 | -0.3 | -9.2 | 1.8
O=C(CSCc1ccc(Cl)cc1)Nc1cc([N+](=O)[O-])ccc1O | 0.5 | -0.7 | 90.5* | 0.5
Cc1ccc(SCC(=O)Nc2ccc(N3CCN(C)CC3)c(F)c2)c(C)c1 | 0.3 | 3.3 | 3.3 | 4.9
Cc1ccccc1Nc1ncccc1C(=O)N1CCOCC1 | -0.6 | -2.2 | 108.7* | 0.5
O=C(C1COc2ccccc2O1)N1CCc2ccccc21 (centres undefined) | 2.0 | 89.2* | -1.2 | 2.4
NC[C@@H]1O[C@H](C23CC4CC(CC(C4)C2)C3)Cc2c1ccc(O)c2O | 1.9 | -10.0 | 101.4* | 30.2
O=C1CCN(Cc2ccccc2)CCN1CCOc1ccccc1 | 2.0 | / | -4.4 | /
O=C(NNC(=O)c1cc(Cl)ccc1O)c1ccc(NS(=O)(=O)c2cccs2)cc1 | 1.0 | / | 84.3* | /
CC(C)c1ccc(OCC(=O)Nc2cccc(C(=O)Nc3ccccc3C(=O)O)c2)cc1 | -1.2 | 0.7 | 75.9* | 1.6
O=C(Oc1c(CN2CCOCC2)cc(Cl)c2cccnc12)c1ccccc1 | -0.1 | -12.5 | 117.6* | -0.2
CCN(CC)CCNc1cc(C)nc2c1C(=O)C(=O)C=C2N1CCCCC1 | 42.3* | -15.8 | 32.9 | 25.3
CCOC(=O)c1ccc(NC(=O)C2C3CCCCC32)cc1 (centres undefined) | 2.5 | / | -3.1 | /
SMILES | HIF act | TNF death inh | Calb FLC | zVAD death inh
CCC(C)(C)c1nnc(NC(=O)C2CCN(C(=O)c3ccco3)CC2)s1 | 26.6* | / | -30.3 | /
CN(C)CC(O)COc1cc2ccccc2cc1C(=O)N1CCCCC1 (centres undefined) | -0.5 | 0.0 | 102.7* | 0.7
Cc1ccc(NC(=O)/C(=C\c2ccc([N+](=O)[O-])cc2)NC(=O)c2ccccc2)cc1 | -22.6 | -1.8 | 13.6 | 0.1
Cc1ccc(NC(=O)c2cc3ccccc3o2)cc1S(=O)(=O)N(C)C | / | -2.5 | / | 0.7
CCOc1nc(-c2ccccc2Cl)nc2ccccc12 | -0.5 | -1.5 | -27.0 | -0.6
O=C(Nc1ccc(Cl)cc1)Nc1cccc(C(=O)O)c1 | -3.0 | 1.4 | -0.9 | 1.7
NC(=O)CC12CC3CC(C1)CC(CC(N)=O)(C3)C2 | -0.4 | -1.2 | 87.5* | 0.0
O=C(c1ccc(F)cc1)N(Cc1cccs1)C1CCS(=O)(=O)C1 (centres undefined) | 166.6* | / | 5.8 | /
COc1ccc(C)cc1NC(=O)c1sc2ncnc(N3CCN(c4ccccn4)CC3)c2c1C | 1.7 | / | 2.1 | /
CCN(Cc1nc(-c2cccc(C)c2)no1)C(=O)c1ccco1 | 1.7 | / | -1.8 | /
Cn1cc(Cl)c(/C(N)=N/OC(=O)c2ccccc2C(F)(F)F)n1 | 1.8 | / | -7.7 | /
O=[N+]([O-])c1ccc(OCCCCN2CCCCC2)cc1 | 189.0* | 1.3 | -12.0 | 1.1
Cc1ccc(S(=O)(=O)Nc2ccc(O)c3ncccc23)cc1 | 1.8 | -13.9 | 99.4* | 32.2
Cc1ccc(C)c(NC(=S)N2CCC(NC(=O)c3cccc(F)c3)CC2)c1 | -0.1 | / | -0.7 | /
O=C(Cc1ccc(Cl)cc1)NCC(=O)N1CCCCCC1 | 1.0 | / | -2.9 | /
COc1ccc(CNC(=O)CN(CC2CCCO2)C(=O)CNS(=O)(=O)c2ccc(C)cc2)cc1 (centres undefined) | 27.0* | -4.6 | -20.6 | -0.4
CCC/C(O)=C1\C(=O)CC(C)(C)CC1=NCc1ccccc1 | 77.3* | -0.2 | -6.3 | 1.1
C/C(CC(C)(C)C1CCCCC1)=N\NC(N)=S | 0.1 | -11.9 | 104.4* | -1.7
Cc1csc(Nc2ccccc2)[n+]1C | 0.6 | -0.4 | -20.5 | -0.7
CCC(Oc1ccccc1OC)C(=O)Nc1ccc2c(c1)OCO2 (centres undefined) | 1.6 | / | 5.8 | /
CCn1c(SCC(=O)N2CCC(C)CC2)nc2c(c1=O)SCC2 | -0.2 | / | -3.6 | /
COc1ccc(CCNC(=O)c2cc(-c3ccco3)on2)cc1OC | 16.6* | -7.4 | 4.5 | 0.5
COC(=O)[C@H]1C[C@@H]1[C@H](N)c1ccccc1 | 2.1 | / | -10.5 | /
CCCCN(C(=O)/C=C/c1ccco1)c1c(N)n(Cc2ccccc2)c(=O)[nH]c1=O | / | -0.1 | 112.6* | 2.1
N#C/C(=N/Nc1ccc(OC(F)(F)F)cc1)C(N)=S | 0.0 | -19.8 | 81.2* | 2.4
SMILES | HIF act | TNF death inh | Calb FLC | zVAD death inh
CS(=O)(=O)c1ccc2nc(NC(=O)Nc3cccc(Cl)c3)sc2c1 | 2.6 | -6.9 | 4.2 | 83.5*
O=c1cnnc(N/N=C/c2ccccn2)[nH]1 | 75.3* | -21.5 | 95.4* | 45.8
O=C(C1COc2ccccc2O1)N1CCN(c2nc3c(F)cc(F)cc3s2)CC1 (centres undefined) | 0.6 | / | -5.1 | /
NS(=O)(=O)c1ccc(N/C=C\C(=O)c2ccc(F)cc2)cc1 | 1.8 | -1.7 | -28.8 | 0.6
O=C(Nc1ccccc1)OCc1cnc(Cl)s1 | 0.8 | 13.9 | -6.0 | -0.2
Cc1csc(Nc2ccccc2)[n+]1-c1ccccc1 | 3.0 | 56.0* | 39.7 | 0.9
CCCN=C1CC(C)(C)CC(=O)/C1=C(/O)CCC | 0.2 | -1.2 | -1.4 | 7.9
